“And” between values parts separate entries of the source, which are not always exact repeats. Equal entries are not always repeated. Results filed as inconclusive are left out. The source made the active and inactive calls. Unless noted, calls follow the shape of the dose curve; as a rule, active = well fitted curve in the direction sought with a large enough effect; inconclusive = small, poorly fitted or top-dose-only effect, or another doubt; inactive = no such curve, though single readings can be large; an effect the other way counts as inactive or inconclusive.
Columns and labels:
[1] = target: Cytochrome P450 2C9 (Homo sapiens) (UniProt P11712); assay: qHTS Assay for Inhibitors and Substrates of Cytochrome P450 2C9 (AID 883); also: nearly all actives have a fitted effect of over 60% in size; also: potency is read from the fitted curve at half-maximal effect
Chain of Cytochrome P450 2C9 (Homo sapiens) (P11712 whole entry, looked up): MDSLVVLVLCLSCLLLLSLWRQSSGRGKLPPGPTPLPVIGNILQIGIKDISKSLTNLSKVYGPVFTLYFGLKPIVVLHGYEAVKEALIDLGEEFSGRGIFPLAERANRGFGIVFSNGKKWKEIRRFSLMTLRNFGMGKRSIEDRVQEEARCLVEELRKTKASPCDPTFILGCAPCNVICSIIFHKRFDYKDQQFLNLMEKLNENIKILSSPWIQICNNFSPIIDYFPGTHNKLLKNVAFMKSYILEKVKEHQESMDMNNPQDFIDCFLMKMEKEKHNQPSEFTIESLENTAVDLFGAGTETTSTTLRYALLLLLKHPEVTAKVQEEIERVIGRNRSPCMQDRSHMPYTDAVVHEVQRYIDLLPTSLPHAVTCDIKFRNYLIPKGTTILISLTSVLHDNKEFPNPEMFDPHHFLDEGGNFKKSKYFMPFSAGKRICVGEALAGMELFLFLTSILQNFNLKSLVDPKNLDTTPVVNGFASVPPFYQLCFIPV
Outline: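 Luminescent read-out of deoxyluciferin hydroxylation, normalized to 57uM sulphaphenazole (AC100). Reaction: 10nM enzyme, 100uM Luciferin-H (equal to KM), 25mM KPO4, 10 min compound preincubation, then 60 min with NADPH regeneration, both at 37C.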

[2] = target: Cytochrome P450 2C19 (Homo sapiens) (UniProt P33261); assay: qHTS Assay for Inhibitors and Substrates of Cytochrome P450 2C19 (AID 899); also: nearly all actives have a fitted effect of over 60% in size; also: potency is read from the fitted curve at half-maximal effect
Chain of Cytochrome P450 2C19 (Homo sapiens) (P33261 whole entry, looked up): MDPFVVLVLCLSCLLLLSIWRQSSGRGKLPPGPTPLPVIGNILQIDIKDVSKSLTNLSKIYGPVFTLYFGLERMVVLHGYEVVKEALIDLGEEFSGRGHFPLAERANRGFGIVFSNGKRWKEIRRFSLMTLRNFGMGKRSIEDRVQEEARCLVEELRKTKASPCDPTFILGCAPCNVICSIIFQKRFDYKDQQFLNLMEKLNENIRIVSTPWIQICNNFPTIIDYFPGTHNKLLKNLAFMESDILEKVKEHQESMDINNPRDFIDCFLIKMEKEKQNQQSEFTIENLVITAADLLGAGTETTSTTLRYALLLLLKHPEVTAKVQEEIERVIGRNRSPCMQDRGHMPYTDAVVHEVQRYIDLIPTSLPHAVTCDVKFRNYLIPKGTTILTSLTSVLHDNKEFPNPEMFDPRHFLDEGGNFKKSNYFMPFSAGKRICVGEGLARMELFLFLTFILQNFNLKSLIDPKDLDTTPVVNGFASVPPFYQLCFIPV
Outline: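 Luminescence readout of luciferin formed from 10uM Luciferin-H EGE (KM level) by 5 nM CYP2C19 in 50mM KPO4. 60 min NADPH-driven reaction at 37C after 10 min compound preincubation; data scaled to 57uM ketoconazole inhibition.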

[3] = Cell Viability - HepG2 (AID 433; calls by dose curve;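 also: potency is read from the fitted curve at half-maximal effect; potency for ATP loss meaning cytotoxicity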); details: qHTS
Outline: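 In this qHTS format, a 40 h, 37 °C compound incubation of HepG2 cells in complete medium precedes a 20 min CellTiter-Glo step at room temperature. Tamoxifen and doxorubicin serve as positive controls; Hill-equation fits yield AC50.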

[4] = Cell Viability - NIH 3T3 (AID 541); details: NIH 3T3 cell viability, qHTS; activity change, negative = cytotoxicity: at 92.2 µM (top of the series);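 also: plate controls were DMSO alone for no effect and tamoxifen positive control for full effect; nearly all actives have a fitted effect of over 25% in size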
Outline: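 NIH 3T3 mouse embryo fibroblasts (1000 cells/well) were plated in complete medium and treated with compound for 40 hr at 37 °C. Viability was read as intracellular ATP by CellTiter-Glo luminescence; AC50 values came from Hill-equation fits of concentration-response data.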

[5] = Cell Viability - HUV-EC-C (AID 542); also: nearly all actives have a fitted effect of over 35% in size; also: potency is read from the fitted curve at half-maximal effect; as to activity change, negative = cytotoxicity: % is scaled to controls: 0 for no effect and ±100 for the full control effect
Outline: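 HUV-EC-C normal human vascular endothelial cells, 1000 cells/well, pre-incubated 5 hr at 37 °C, then exposed to compounds for 40 hr at 37 °C in complete medium. Viability measured as intracellular ATP by CellTiter-Glo luminescence; AC50 from Hill fits.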

[6] = Cell Viability - Renal Proximal Tubule (AID 545); details: renal proximal tubule cells viability; at 91.7 µM (top of the series), primary cells of rat origin unless noted;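 also: 0% = DMSO only and -100% = 100 µM tamoxifen; nearly all actives have a fitted effect of over 40% in size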
Outline: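 In this qHTS format, normal rat kidney-derived proximal tubule cells in complete culture medium receive compound titrations, then sit 40 hours at 37 °C before luciferase-based ATP quantitation; potency is reported as AC50 from concentration-response curves.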

[7] = Cell Viability - Mesenchymal (AID 546);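 also: cells exposed to compound for 40 hours before reading; 0% = DMSO only and -100% = 100 µM tamoxifen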
Outline: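 AC50 values reflect the drop in intracellular ATP in a human kidney mesenchymal line derived from normal glomeruli. Treatment lasts 40 hr at 37 °C in complete medium, and the signal comes from CellTiter-Glo luminescence.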

[8] = Cellular Toxicity (caspase-3) HepG2 (AID 654);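 also: cells exposed to compound for 16 hours before reading; 0% = DMSO alone and 100% = caspase signal from 100 µM tamoxifen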
Outline: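 HepG2 cells (1500/well) in complete medium were treated with compounds for 16 hr at 37 °C. Caspase-3/7 activity was then read as luminescence from peptide-aminoluciferin cleavage. AC50 came from Hill fits, normalized to DMSO and 100 uM tamoxifen.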

[9] = Cellular Toxicity (caspase-3) HUV-EC-C (AID 656);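 also: 0% = DMSO basal and 100% = 100 µM tamoxifen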
Outline: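 Concentration-dependent caspase 3/7 induction was assessed in HUV-EC-C cells exposed for 16 hours. Data scaled between DMSO and tamoxifen (100 uM) controls.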

[10] = Cellular Toxicity (caspase-3) BJ (AID 658)
Outline: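 Readout: Caspase-Glo 3/7 luminescence increase in BJ cells after 16 hr treatment at 37 °C. Staurosporine and tamoxifen served as positive controls; AC50 values came from Hill modelling of data normalized to DMSO and 10 uM staurosporine.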

[11] = Cellular Toxicity (caspase-3) MRC-5 (AID 659)
Outline: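 Concentration-dependent caspase 3/7 activation is measured in human normal lung fibroblasts (MRC-5) following 16-hour treatment. AC50 values come from standard Hill-equation modeling of luminescence normalized to DMSO and 10 uM staurosporine.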

[12] = Cellular Toxicity (caspase-3) Mesangial (AID 660);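 also: cells exposed to compound for 16 h before the caspase read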
Outline: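 Human renal glomerular mesangial cells (1000/well) were treated with compounds for 16 h at 37 °C in complete medium, then caspase 3/7 activity was read by Caspase-Glo luminescence. Data were normalized to DMSO and 100 uM tamoxifen; AC50 from Hill fits.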

[13] = Cellular Toxicity (caspase-3) H-4-II-E (AID 663);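 also: cells exposed to compound for 16 hr before readout; 0% = DMSO basal and 100% = 100 µM tamoxifen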
Outline: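 Apoptosis induction is scored as increased luminescence from caspase 3/7 substrate cleavage in rat hepatoma H-4-II-E cells exposed to compound for 16 hr. Activity is scaled between DMSO and 100 uM tamoxifen.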

[14] = Cellular Toxicity (caspase-3) N2a (AID 665); details: N2a cells, luminescence, normalized: DMSO 0%, 10 µM staurosporine 100%; at 92.2 µM (top of the series);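 also: compound exposure lasted 16 h at 37 °C before readout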
Outline: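 Mouse N2a neuroblastoma cells (1500/well) were treated with compounds for 16 h at 37 °C, then caspase-3/7 activity was read by Caspase-Glo luminescence after 1 h at room temperature. Data were normalized to DMSO and 10 uM staurosporine; AC50 from Hill fits.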

[15] = Cellular Toxicity (caspase-3) NIH 3T3 (AID 666);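 also: 0% = DMSO basal and 100% = 100 µM tamoxifen stimulation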
Outline: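 Mouse NIH 3T3 fibroblasts (1000 cells/well) were treated with compound for 16 hr at 37°C in complete medium; caspase-3/7 activity was read by Caspase-Glo luminescence. Normalized to DMSO and 100 uM tamoxifen; AC50 from Hill fits.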

[16] = Cellular Toxicity (caspase-3) Renal Proximal Tubule (AID 667); details: renal proximal tubule cells; at 91.7 µM (top of the series), primary cells freshly taken from rat, solvent-only wells 0%, staurosporine 100% unless noted;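 also: cells exposed to compound for 16 hours at 37 °C before detection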
Outline: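 Caspase-Glo 3/7 read-out, rat primary kidney proximal tubule cells. Compound exposure 16 h, 37 °C; detection after 1 h at RT. Activity scaled to DMSO and 10 uM staurosporine.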

[17] = MultiTox-Fluor Cytotoxicity Assay - LYMP1-002 - Live Cells (AID 955); also: % is scaled to controls: 0 for no effect and ±100 for the full control effect
Outline: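 Human lymphoblastoid LYMP1-002 cells, 2500/well in complete medium, rested 5 hr at 37 C, then exposed to compounds for 16 hr at 37 C. Live-cell protease cleavage of GF-AFC read by fluorescence (Ex/Em 405/510) after 60 min at room temperature; AC50 from Hill fits.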

[18] = qHTS Assay for Identification of Small Molecule Inducers of Hypoxia Response (AID 2120; active = well fitted curve in the direction sought with a large enough effect in the signal ratio, with a control signal flat, not every such curve was filed as active; the % refers to the signal ratio; also: 0% is about no effect)
Outline: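 HRE-beta-lactamase reporter in CellSensor HRE-bla ME-180 cells, 2500 cells/well in Opti-MEM with 0.5% dialyzed FBS; compounds tested as titration series, 17 h at 37 degrees C. CCF4 substrate 2.5 h at room temperature; AC50 from 460/530 nm ratio.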

[19] = target: Tumor necrosis factor (Homo sapiens) (UniProt P01375); assay: qHTS assay to identify small molecules that stimulate Tumor Necrosis Factor-alpha (TNF-alpha) secretion (AID 651757; active = well fitted curve in the direction sought with a large enough effect in the signal ratio; the % refers to the signal ratio; also: 0% is about no effect)
Chain of Tumor necrosis factor (Homo sapiens) (P01375 whole entry, looked up): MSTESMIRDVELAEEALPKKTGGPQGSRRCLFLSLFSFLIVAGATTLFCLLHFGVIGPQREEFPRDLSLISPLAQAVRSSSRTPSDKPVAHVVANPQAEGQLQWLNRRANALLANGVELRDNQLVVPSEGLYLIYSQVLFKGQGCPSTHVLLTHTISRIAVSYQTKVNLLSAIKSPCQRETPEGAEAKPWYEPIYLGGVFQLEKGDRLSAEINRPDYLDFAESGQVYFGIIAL
Outline: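 THP-1 cells were exposed to compounds for 17 hrs at 37 C, after which secreted TNF-alpha was measured by homogeneous HTRF (TR-FRET) using cryptate- and XL665-labeled anti-TNF-alpha antibodies, read after 3 hr at room temperature.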

[20] = qHTS assay for small molecule agonists of the antioxidant response element (ARE) signaling pathway measured by Nrf2-dependant transcriptional activity - cell viability counter screen (AID 720653; active = well fitted curve in the direction sought with a large enough effect in the repeat runs; an effect the other way counts as inactive or inconclusive; also: % is scaled to controls: 0 for no effect and ±100 for the full control effect); details: ARE-bla HepG2 viability, CellTiter-Glo ATP luminescence, 16 h; stronger effect = lower value
Outline: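 Cytotoxicity counter screen: intracellular ATP quantified by CellTiter-Glo luminescence in the same ARE-bla HepG2 plates, after 16 h compound exposure and a 2 h beta-lactamase substrate step.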

C[C@@]12CC[C@H]3[C@@H](CC[C@@H]4C[C@H]5S[C@H]5C[C@]43C)[C@H]1CC[C@H]2O
active: Potency [1] 0.005 µM | Potency [2] 63.1 nM

C/C=C/c1ccc2c(c1)OCO2
inactive: Potency [3] > 92 µM | activity change, negative = cytotoxicity [4] -3.37% | Potency [5] | activity change, negative = cytotoxicity [6] -9.95% [at 91.7 µM] | outcome [7] | outcome [8] | outcome [9] | outcome [10] | outcome [11] | outcome [12] | outcome [13] | caspase-3 activation [14] 0.0142% | outcome [15] | caspase-3 activation [16] -4.01% [at 91.7 µM] | outcome [17] | outcome [18] | outcome [19] | max response [20] -6.6%

CC(C)c1c(CN(C)[C@@H](C)Cc2ccccc2)n(C)n(-c2ccccc2)c1=O
active: Potency [1] 7.94 µM

ClC1=C(Cl)C2(Cl)C3C(Cl)C=CC3C1(Cl)C2(Cl)Cl (stereo not drawn)
inactive: Potency [3] > 92 µM | Potency [5] | activity change, negative = cytotoxicity [6] -2.85% | outcome [7] | outcome [8] | outcome [9] | outcome [10] | outcome [11] | outcome [12] | outcome [13] | caspase-3 activation [14] -3.13% | outcome [15] | caspase-3 activation [16] 2.29% | outcome [17] | outcome [18] | outcome [19] | max response [20] -10.5%

CCc1cccc(CC)c1N(COC)C(=O)CCl
active: activity change, negative = cytotoxicity [4] -147% | Potency [5] 50.1 µM
inactive: Potency [3] > 92 µM | outcome [7] | outcome [8] | outcome [9] | outcome [10] | outcome [11] | outcome [12] | outcome [13] | caspase-3 activation [14] 4.56% | outcome [15] | caspase-3 activation [16] 1.3% | outcome [17] | outcome [18] | outcome [19] | max response [20] 6.28% and -3.56%

O=S1OCC2C(CO1)C1(Cl)C(Cl)=C(Cl)C2(Cl)C1(Cl)Cl (stereo not drawn)
inactive: Potency [3] > 92 µM | activity change, negative = cytotoxicity [4] -20.5% | Potency [5] | activity change, negative = cytotoxicity [6] -22.1% [at 91.7 µM] | outcome [7] | outcome [8] | outcome [9] | outcome [10] | outcome [11] | outcome [12] | outcome [13] | caspase-3 activation [14] 12.4% | outcome [15] | caspase-3 activation [16] 8.37% [at 91.7 µM] | outcome [17] | outcome [18] | outcome [19] | max response [20] 13.3%

COc1ccc2c(c1OC)CN1CCc3cc4c(cc3[C@H]1C2)OCO4
active: Potency [2] 1260 nM

CCC[C@@](C)(COC(N)=O)COC(=O)NC(C)C
inactive: Potency [1] | Potency [2]

ClC1=C(Cl)C2(Cl)C3C4C=CC(C4)C3C1(Cl)C2(Cl)Cl (stereo not drawn)
inactive: Potency [3] > 92 µM | activity change, negative = cytotoxicity [4] -10.7% | Potency [5] | activity change, negative = cytotoxicity [6] 4.94% [at 91.7 µM] | outcome [7] | outcome [8] | outcome [9] | outcome [10] | outcome [11] | outcome [12] | outcome [13] | caspase-3 activation [14] 2.47% | outcome [15] | caspase-3 activation [16] -0.505% [at 91.7 µM] | outcome [17] | outcome [18] | outcome [19] | max response [20] -5%

Cc1nc2cnc(N3CCNCC3)nc2n(C)c1=O
inactive: Potency [2]

CCOCN(C(=O)CCl)c1c(C)cccc1CC
active: activity change, negative = cytotoxicity [4] -155% | Potency [5] 25.1 µM | activity change, negative = cytotoxicity [6] -103%
inactive: outcome [7] | outcome [8] | outcome [9] | outcome [10] | outcome [11] | outcome [12] | outcome [13] | caspase-3 activation [14] -0.109% | outcome [15] | caspase-3 activation [16] 0.858% | outcome [17] | outcome [18] | outcome [19] | max response [20] -15.8% and -13.8%

CN1CCc2cc3c(cc2[C@@H]1[C@@H]1OC(=O)c2c1ccc1c2OCO1)OCO3
active: Potency [2] 398 nM and 50.1 nM
